# In PubChem BioAssay AID651658 (Broad Institute, 2012):
# In all, about 340,000 compounds went through this assay and about 5,100 (1.5%) were called active. This is one part of a sample in which actives are shown more often than they occur. Unmarked numbers belong to inactive results.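 How the source made its calls: active means mean Tm shift, scaled 0 neutral to 100 positive control, at about 1.3% or above, every replicate too (limit read from the data); inconclusive means no clear call, values can overlap the other calls; inactive means the rest.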
# Molecular target: Fibroblast growth factor 22 (Homo sapiens) (UniProt Q9HCT0)
# Assay: FGF22 ligand-induced thermal stabilization – biophysical, thermal shift, single point, FGF22 synaptogenesis inhibitor project, primary screen (AID 651658)
# Conditions: recombinant FGF22 thermal shift, SYPRO orange fluorescence; at 9.99 µM; stronger effect = higher value; percent of sucrose octasulfate shift, DMSO zero
# Fibroblast growth factor 22 (Homo sapiens), sequence (Q9HCT0 whole entry, looked up): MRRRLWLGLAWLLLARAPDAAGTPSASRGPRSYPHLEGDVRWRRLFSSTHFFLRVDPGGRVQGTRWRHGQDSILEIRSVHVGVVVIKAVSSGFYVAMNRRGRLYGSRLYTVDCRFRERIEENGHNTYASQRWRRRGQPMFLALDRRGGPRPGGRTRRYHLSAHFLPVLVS
row,Compound,"activity (Tm shift, normalised)"
1,O=C(Cc1ccncc1)NCC[C@H]1CC[C@H](NC(=O)Nc2cccc(F)c2)[C@H](CO)O1,-0.333%
2,C[C@@H]1CN([C@H](C)CO)C(=O)c2cc(NC(=O)CCCCCC(=O)Nc3ccccc3N)ccc2O[C@H]1CN(C)Cc1ccncc1,-0.063%
3,C/C=C/c1ccc([C@@H]2[C@H](CO)N(S(=O)(=O)Cc3ccccc3)C23CN(C(=O)C2CCOCC2)C3)cc1,-0.098%
4,COc1ccc(Cc2nnc(SCC(=O)c3cccc([N+](=O)[O-])c3)n2C)cc1,0.217%
5,NC(=O)N1CCc2ccccc21,43.1% (active)
6,Oc1ccc(-c2nncn2-c2ccccc2)cc1,43.1% (active)
7,Cc1ccc(-c2ccc3c(c2)O[C@H](CN(C)C(=O)CC2CC2)[C@@H](C)CN([C@H](C)CO)S3(=O)=O)cc1,-0.566%
8,C/C(COc1ccccc1)=N\NC(=O)c1nnn(-c2nonc2N)c1-c1ccc(C)cc1,43.2% (active)
9,CN1c2ccc(-c3cccc(C#N)c3)cc2[C@@H]2[C@@H](CCN2C(=O)C2CCC2)[C@@H]1CO,-0.466%
10,O=S(=O)(c1cccs1)N1CCCc2nc(-c3ccc(Br)cc3)ccc21,0.061%
11,COc1ccc(S(=O)(=O)Nc2ccc3c(c2)C(=O)N([C@H](C)CO)C[C@@H](C)[C@H](CN(C)C(=O)c2ccncc2)OCCCC[C@@H](C)O3)cc1,-0.014%
12,C[C@H]1CN([C@@H](C)CO)S(=O)(=O)c2ccc(-c3ccccc3F)cc2O[C@H]1CN(C)C(=O)C1CC1,0.047%
13,COc1cc(C=O)c(Br)cc1OCC(=O)NCc1ccccc1,-0.006%
14,Cc1ccccc1-c1ccc2c(c1)O[C@H](CN(C)C)[C@H](C)CN([C@@H](C)CO)S2(=O)=O,0.074%
15,O=C(NC(=S)Nc1cccc2c(O)cccc12)c1cccc(Br)c1,-0.32%
16,CCCc1cn(CC[C@H]2CC[C@@H](NS(=O)(=O)c3ccccc3Cl)[C@@H](CO)O2)nn1,-0.219%
17,O=C(N[C@H]1CC[C@H](CCNS(=O)(=O)c2ccc(F)cc2)O[C@H]1CO)c1cccc(F)c1,-0.051%
18,O=C(COc1ccc([N+](=O)[O-])cc1)Nc1cccc(C(=O)Nc2ccccc2C(=O)O)c1,1.4% (active)
19,COc1ccc(NC(=O)Nc2ccc3c(c2)C(=O)N([C@H](C)CO)C[C@@H](C)[C@H](CN(C)CC2CCCCC2)OCCCC[C@@H](C)O3)cc1,-0.629%
20,NS(=O)(=O)c1cccc(NC(=O)COC(=O)c2cc([N+](=O)[O-])ccc2N2CCCC2)c1,1.34% (active)
21,O=C(N[C@@H]1CC[C@@H](CCNS(=O)(=O)c2ccccc2Cl)O[C@@H]1CO)c1ccccc1,-0.098%
22,COc1ccccc1CNC(=O)C[C@H]1C[C@@H]2c3cc(NC(=O)c4ccc5c(c4)OCO5)ccc3O[C@@H]2[C@H](CO)O1,0.258%
23,C[C@H](CO)N1C[C@H](C)[C@H](CN(C)C(=O)Nc2ccc3c(c2)OCO3)Oc2cc(C#Cc3ccncc3)ccc2S1(=O)=O,-0.273%
24,CCOc1ccc(/C=N\NC(=O)c2c(C)nc3cc(C)ccn23)cc1,-0.098%
25,Cc1ccc(NC(=O)C(=O)NCC2CCN(C(=O)c3cccc([N+](=O)[O-])c3)CC2)cc1,0.238%

row,Compound,"activity (Tm shift, normalised)"
1,C[C@@H]1CN([C@H](C)CO)C(=O)c2cc(N(C)C)ccc2O[C@@H]1CN(C)S(C)(=O)=O,-0.284%
2,CCCNC(=O)N1CC2(CN(C(=O)c3cnccn3)C2)c2c([nH]c3cc(OC)ccc23)[C@@H]1CO,0.028%
3,O=C(C[C@@H]1C[C@@H]2c3cc(NC(=O)Nc4ccc(C(F)(F)F)cc4)ccc3O[C@@H]2[C@@H](CO)O1)NCCc1ccccc1,0.083%
4,CCN1CCN(CC(=O)Nc2sc3c(c2C#N)CCC3)CC1,-0.078%
5,Cc1ccc(C)n1NC(=O)c1ccc([N+](=O)[O-])cc1,0.235%
6,Cc1ccc(S(=O)(=O)N(C)C[C@@H]2OCCCC[C@@H](C)Oc3ccc(NS(=O)(=O)c4ccccc4)cc3C(=O)N([C@H](C)CO)C[C@@H]2C)cc1,-0.059%
7,O=C1OCC2=C1C(c1ccccc1)CC(=O)N2c1cccc(F)c1 (stereo not drawn),43.2% (active)
8,CCNC(=O)Nc1ccc2c(c1)C(=O)N(C)[C@@H]1CC[C@H](CC(=O)NC3CCCCC3)O[C@H]1CO2,-0.109%
9,COc1ccccc1C#Cc1cnc2c(c1)C(=O)N([C@@H](C)CO)C[C@@H](C)[C@@H](CN(C)C(=O)CN(C)C)O2,-0.154%
10,O=S(=O)(c1ccccc1)N(Cc1cccc(F)c1)c1ccccc1,-0.239%
11,C[C@@H]1CCCCO[C@@H](CN(C)Cc2ccccc2)[C@H](C)CN([C@H](C)CO)C(=O)c2cc(NC(=O)Nc3cccc4ccccc34)ccc2O1,-0.579%
12,COc1cccc(NC(=O)C/C(C)=N/NC(=O)C2CCCCC2)c1,-0.252%
13,O=C(Nc1cccc(F)c1)N[C@@H]1CC[C@@H](CCn2cc(Cc3ccccc3)nn2)O[C@@H]1CO,0.097%
14,CC(C)c1cc(N=O)cc(C(C)C)c1O,-0.097%
15,CCC1C(=O)NCCN1C(=O)c1ccc2nc(Cc3ccc(OC)cc3)oc2c1 (stereo not drawn),0.064%
16,CC1(C)OC(=O)C(=CNC(CO)C(=O)O)C(=O)O1 (stereo not drawn),43.2% (active)
17,Cn1c(=O)cc(OCC(=O)N2CCN(c3ccccc3F)CC2)c2ccccc21,44% (active)
18,CCCC(=O)Nc1ccc2c(c1)OC[C@H](C)N(CCC)C[C@@H](C)[C@@H](OC)CN(C)C2=O,0.113%
19,C[C@@H]1CN([C@@H](C)CO)S(=O)(=O)c2ccc(/C=C/c3ccccc3)cc2O[C@H]1CN(C)C(=O)C1CC1,-0.835%
20,C[C@]12CCC(=O)C=C1C=CC1C2CC[C@@]2(C)C1CC[C@@]21CCC(=O)O1 (stereo partly drawn),43.7% (active)
21,CC(C)NC(=O)N(C)C[C@H]1Oc2ccc(NC(=O)CCCCCC(=O)Nc3ccccc3N)cc2C(=O)N([C@@H](C)CO)C[C@@H]1C,-0.213%
22,O=C(COC(=O)c1cc2c(s1)CCCC2)NCc1ccccc1Cl,2.24% (active)
23,COc1ccc2c3c(n(C)c2c1)[C@H](CO)N(C)CC31CCN(C(=O)Nc2cccc(F)c2)CC1,0.13%
24,CCCC#Cc1ccc2c(c1)O[C@@H](CN(C)C(=O)c1cccnc1)[C@H](C)CN([C@H](C)CO)S2(=O)=O,-0.014%
25,Cc1ccc(-c2ccc3c(c2)O[C@H](CN(C)C(=O)Nc2ccc(C(F)(F)F)cc2)[C@@H](C)CN([C@H](C)CO)S3(=O)=O)cc1,0.037%

row,Compound,"activity (Tm shift, normalised)"
1,C[C@@H]1CN([C@H](C)CO)C(=O)c2cc(-c3cccc(C(=O)N(C)C)c3)cnc2O[C@H]1CN(C)S(=O)(=O)c1ccc(F)cc1,-0.014%
2,O=C(CCSc1ccccc1)N1CCN(c2ccccc2F)CC1,0.121%
3,O=C(Cn1cnc2ccccc21)Nc1ccccc1-c1ccccc1,0.098%
4,Cc1ccc(S(=O)(=O)N(C)C[C@@H]2Oc3c(NC(=O)c4nc5ccccc5s4)cccc3C(=O)N([C@H](C)CO)C[C@@H]2C)cc1,-0.725%
5,Cc1ccc2[nH]c(=O)c(CN3CCCCC3)c(-c3ccccc3)c2c1,43.2% (active)
6,COc1ccc(-n2nnnc2SCC(=O)c2ccc(OC)c(OC)c2)cc1,-0.381%
7,OCCN1CCN(C(=S)c2ccc(-c3ccccc3)cc2)CC1,-0.171%
8,COc1ccc(-c2ccc3c(n2)CCCN3S(=O)(=O)c2ccc(C)cc2)cc1,48.4% (active)
9,CCOc1ccc(/C=C(/C#N)c2nnc(N3CCOCC3)n2-c2ccccc2)cc1OC,-0.121%
10,O=C(NN=C1CCC(=NNC(=O)c2cccnc2)CC1)c1cccnc1,-0.314%
11,Cc1cc(C)n(CC(=O)Nc2ccc([N+](=O)[O-])cc2)n1,-0.311%
12,C[C@H]1CN([C@@H](C)CO)S(=O)(=O)c2ccc(C3=CCCC3)cc2O[C@H]1CN(C)C(=O)Cc1ccncc1,0.421%
13,CC=Cc1ccc2n(c1=O)C[C@@H]1[C@@H](CO)[C@H](C(=O)NCCC)[C@H]2N1C(=O)C1CC1 (mixture of isomers),-0.404%
14,O=C(CN1C(=O)NC2(CCCC2)C1=O)NCC1CCCO1 (stereo not drawn),43.3% (active)
15,CC=Cc1ccc2n(c1=O)C[C@H]1[C@H](CO)[C@@H](C(=O)NCCc3cn(C)cn3)[C@@H]2N1C(=O)CC (mixture of isomers),-0.32%
16,Cc1cc(C)n(-c2nnc(N3CCN(c4ccccc4)CC3)nn2)n1,0.536%
17,C[C@@H]1CN([C@@H](C)CO)C(=O)Cc2cc(NC(=O)Cc3cn(C)c4ccccc34)ccc2O[C@H]1CN(C)Cc1ccc(C(=O)O)cc1,0.077%
18,CCCNC(=O)Nc1ccc2c(c1)OC[C@@H](C)N(CCC)C[C@H](C)[C@@H](OC)CN(C)C2=O,0.109%
19,O=C(CNC(=O)c1cccnc1)N/N=C/c1cc(Br)c(O)c(Br)c1,0.674%
20,CO[C@@H]1CN(C)C(=O)c2cc(NC(=O)C3CCCC3)ccc2OC[C@@H](C)N(C(=O)Nc2ccc(C(F)(F)F)cc2)C[C@H]1C,-0.774%
21,O=C(C[C@H]1C[C@H]2c3cc(NC(=O)Nc4ccc(F)cc4)ccc3O[C@H]2[C@H](CO)O1)NCC1CC1,0.011%
22,COc1cc(OC)cc(-c2nc(=S)n3ccsc3n2)c1,43.5% (active)
23,Cc1ccc(SC(C)C(=O)NCc2ccc(F)cc2)cc1 (stereo not drawn),43.3% (active)
